Assay results published in the supplement of paper PMC13380429.

System: Vero E6 infected with SARS-CoV-2
Test: inhibition of SARS-CoV-2 cytopathic effect; higher = more antiviral protection, active = above 15
Details: 48 h

Measured: inhibition of SARS-CoV-2 cytopathic effect

CCN(CC)CCOC(=O)c1ccc(N)cc1 [procaine]
inactive: 1 nM -1.32% | 8.33 nM -0.89% | 100 nM -0.82% | 833.33 nM -1.72% | 10000 nM -0.17%

O=C(CCCN1CCC2(CC1)C(=O)N(Cc1cccc(F)c1)CN2c1ccccc1)c1ccc(F)cc1 [3'-fluorobenzylspiperone]
inactive: 1 nM 1.1% | 8.33 nM 1.76% | 100 nM 1.3% | 833.33 nM 4.46%
active: 10000 nM 71.7%

CC(=O)OCC1=C(C(=O)O)N2C(=O)[C@@H](NC(=O)CCCC(N)C(=O)O)C2SC1 (stereo not given in full) [cephalosporin-c-zn]
inactive: 1 nM -4.01% | 8.33 nM -0.13% | 100 nM -2.05% | 833.33 nM 3.87% | 10000 nM 1.87%

CC(=O)O[C@]1(C(C)=O)CC[C@H]2[C@@H]3C=C(Cl)C4=CC(=O)CC[C@]4(C)[C@H]3CC[C@@]21C [chlormadinone-acetate]
inactive: 1 nM -13.3% | 8.33 nM -12.7% | 100 nM -10.2% | 833.33 nM -13.4% | 10000 nM -13%

Cc1ccc(-c2cn3c4c(sc3n2)CCCC4)cc1 [pifithrin-cyclic]
inactive: 1 nM -1.71% | 8.33 nM -2.91% | 100 nM 1.98% | 833.33 nM 0.25% | 10000 nM 0.74%

O=C(CCc1ccc(O)cc1)c1c(O)cc(O)cc1O[C@@H]1O[C@H](CO)[C@@H](O)[C@H](O)[C@H]1O [phlorizin]
inactive: 1 nM -2.08% | 8.33 nM 0% | 100 nM -10.3% | 833.33 nM 0.18% | 10000 nM 1.43%
